Results filed as inconclusive are left out. Where a call stands in place of a potency, no number is given. Calls of active or inactive are those of the source. Calls follow the shape of the dose curve; as a rule, active = well fitted inhibition curve with a large enough effect; inconclusive = small, poorly fitted or top-dose-only effect, or effect the other way; inactive = no such curve, though single readings can be large or run the other way.
Assay: Confirmation Concentration-Response Assay for Inhibitors of the ERK Signaling Pathway using a Homogeneous Screening Assay
Description: qHTS Assay for Inhibitors of the ERK Signaling Pathway using a Homogeneous Screening Assay
NIH Chemical Genomics Center [NCGC]
NIH Molecular Libraries Screening Centers Network [MLSCN]
Assay Submitter (PI): Dr. Wei Zheng, NCGC/NIH
The Ras/extracellular-signal-regulated kinase (ERK) mitogen activated protein (MAP) kinase signaling pathway (ERK1/2 cascade) plays is a key role in transmitting signals from the cell surface to the nucleus (Nishida and Gotoh 1993; Chang and Karin, 2001). The cascade is initiated by the small G-protein Ras, which recruits Raf […], where activation occurs. Alternatively, this pathway can be activated by elevating intracellular cAMP.
Activation of the ERK pathway is essential in increased cell division and cell survival. Sustained and constitutive activation of the ERK pathway, however, has been linked to uncontrolled cell proliferation, increased cell survival, and tumor progression. Thus, the ERK has been as an attractive target for cancer chemotherapy in the past few years (Sebolt-Leopold and Herrera, 2004). Given its physiological and pathological importance, assessment of ERK phosphorylation has been broadly performed in both basic research and drug discovery. Most assays for the measurement of ERK phosphorylation use the antibody-based detection methods, such as western blot and ELISA. These assays require multiple reagent additions with cell wash steps and are not suitable for high-throughput screening.
The current cell-based ERK phosphorylation assay was performed using AlphaScreen platform. […]
HEK293 cells stably expressing type-1 vasopressin receptor (V1b) were maintained in DMEM medium (Invitrogen, Carlsbad, CA) at 37C under a humidified atmosphere containing 5% CO2 and 95% air. […] The ERK phosphorylation in cells was determined using an AlphaScreen assay kit provided by PerkinElmer. […] AC50 values were determined from concentration-response data modeled with the standard Hill equation. […]
(10) Detect the assay plate in an EnVision plate reader (PerkinElmer) using the AlphaScreen detection mode. […]

Structure (SMILES)	Potency
O=C1NC(=O)C(=Cc2ccccc2Oc2ccc(F)cc2)C(=O)N1	inactive
N#Cc1c(Cl)c(Cl)c(Cl)c(C#N)c1Cl	2.24 µM (active)
CC1=CC(=O)c2c(O)cccc2C1=O	inactive
